# Data published in PubChem BioAssay (NCI).
# Compounds without any hit were thinned out: in the full panel of roughly 83,000, 20% have a hit.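 Each cell line was grown in a 96-well plate and treated with one concentration of compound for 48 hours. Values below 10 were considered active.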 A number with no mark means an inactive call. Activity calls are given as the source filed them.
# System: MDA-MB-468 breast
# Experiment: NCI-60 one-dose screen, 48 h (100 = growth as untreated, 0 = no growth, -100 = all killed)
# Settings: 10 µM unless noted
row,Compound,growth
1,CC(=O)Nc1cc(F)cc(C(F)(F)F)c1Cl,86.3%
2,Cn1cc(-c2noc(-c3cn(C)c4ncc(F)cc34)n2)c2ccccc21,36.2%
3,Cc1cc(=O)[nH]n1-c1cc(Cl)ccc1N,110%
4,COc1ccc(C(=O)c2sc3nc4c(c(-c5cccnc5)c3c2N)CCCC4)cc1OC,102%
5,C#C[C@]1(O)CC[C@H]2[C@@H]3CC=C4c5sc(Nc6cccc(Cl)n6)nc5CC[C@]4(C)[C@H]3CC[C@@]21C,23.3%
6,CN(c1ccc(Cl)cc1)S(=O)(=O)c1ccc(-c2cnc(C3CC3)o2)cc1,22.7%
7,CC1(C)C(=O)/C(=C\c2cccnc2)C[C@]2(C)[C@H]3CC=C4[C@@H]5C[C@@](C)(C(=O)O)CC[C@]5(C)CC[C@@]4(C)[C@]3(C)CC[C@@H]12,95.8%
8,CCOC(=O)c1c(-c2ccc(C)cc2)c(C#N)c(=O)n(-c2cccc(C(F)(F)F)c2)c1N,99.9%
9,O=S(=O)(NCCNc1cc(-c2c(-c3cccc(O)c3)nc3sccn23)ccn1)c1ccc(C(F)(F)F)cc1,30.7%
10,CCOC(=O)/C=C1\S/C(=N\Nc2ccc([N+](=O)[O-])cc2[N+](=O)[O-])N(Cc2ccccc2)C1=O,84.2%
11,[O-]/[N+](=C\C=C\c1ccccc1)c1ccccc1,113%
12,CCN(CC)CCCC(C)Nc1cnc(C(=O)Nc2ccc(Cl)c3cccnc23)cn1 (stereo not drawn),-28% (active)
13,CCc1cnn2c(NCc3ccc[n+]([O-])c3)cc(N3CCCC[C@H]3CCO)nc12,-56.3% (active)
